Columns and labels:
[1] = tested on: Vero E6 infected with SARS-CoV-2; experiment: morphology score (similarity to uninfected cells); higher = more like uninfected cells; details: 24 h
[2] = tested on: Vero E6 infected with SARS-CoV-2; experiment: SARS-CoV-2 infection rate relative to infected DMSO; higher = more infection, active = 60 or less; details: 24 h

SMILES	morphology score [1]	SARS-CoV-2 infection rate [2]
C#Cc1cnc2nc(O)n(C(CC)CC)c2n1 [tirasemtiv] (10 µM)	-0.109	104% (inactive)
O=C(c1ccc(F)c(F)c1Nc1ccc(I)cc1F)N1CC(O)([C@@H]2CCCCN2)C1 [cobimetinib] (0.833333 µM)	-0.272	116% (inactive)
Cc1ccc(NC(=O)C2(c3ccc4c(c3)OC(F)(F)O4)CC2)nc1-c1cccc(C(=O)O)c1 [lumacaftor] (10 µM)	0.0696	114% (inactive)
CCCCc1nc(C)c(CC(=S)N(C)C)c(=O)n1Cc1ccc(-c2ccccc2-c2nnn[nH]2)cc1 [fimasartan] (10 µM)	0.0951	112% (inactive)
Cc1cc(C)c(NC(=O)C2CC3CCC2C3)c(C)c1 (centres undefined) (10 µM)	-0.102	102% (inactive)
CN[C@@H](C)C(=O)N[C@H](C(=O)N1CCC[C@H]1C(=O)Nc1snnc1-c1ccccc1)C1CCCCC1 (10 µM)	-0.0857	110% (inactive)
COc1ccc2c(c1OC)C(=O)O[C@@H]2[C@H]1c2c(cc3c(c2OC)OCO3)CCN1C [noscapine] (10 µM)	-0.105	104% (inactive)
C[C@]1(Cn2ccnn2)[C@H](C(=O)O)N2C(=O)C[C@H]2S1(=O)=O [tazobactam] (10 µM)	0.0668	108% (inactive)
CCC(=O)OCC(=O)[C@@]1(OC(=O)CC)[C@H](C)C[C@H]2[C@H]3[C@H]([C@@H](O)C[C@@]21C)[C@@]1(C)C=CC(=O)C=C1C[C@H]3Cl [alclometasone-dipropionate] (10 µM)	0.139	98% (inactive)
CCn1c2ccccc2c2cc(Nc3ccnc(NCCCN4CCOCC4)n3)ccc21 (0.833333 µM)	0.235	93% (inactive)
CCc1cnn2c(NCc3ccc[n+]([O-])c3)cc(N3CCCC[C@H]3CCO)nc12 [dinaciclib] (0.833333 µM)	-0.154	116% (inactive)
CC(C(=O)O)c1ccc(N2Cc3ccccc3C2=O)cc1 (centres undefined) [indoprofen] (10 µM)	-0.106	110% (inactive)
CN(c1ncccc1CNc1nc(Nc2ccc3c(c2)CC(=O)N3)ncc1C(F)(F)F)S(C)(=O)=O (0.833333 µM)	-0.119	106% (inactive)
Cc1ccc(NC(=O)c2ccc(CN3CCN(C)CC3)cc2)cc1Nc1nc(-c2cccnc2)cs1 [masitinib] (10 µM)	0.757	43% (active)
Oc1ccc(OCc2ccccc2)cc1 [monobenzone] (10 µM)	-0.207	119% (inactive)
Cc1cccc(-c2[nH]c(CNc3ccccc3F)nc2-c2ccc3ncnn3c2)n1 (10 µM)	0.295	109% (inactive)
N#Cc1ncccn1 [2-cyanopyrimidine] (10 µM)	0.0613	108% (inactive)
O=C(O)c1ccc2c(c1)nc(Nc1cccc(Cl)c1)c1ccncc12 (10 µM)	0.237	103% (inactive)
Cc1c(OCC(F)(F)F)ccnc1C[S+]([O-])c1nc2ccccc2[nH]1 (centres undefined) [lansoprazole] (10 µM)	0.115	99% (inactive)
COc1cc([C@@H]2c3cc4c(cc3[C@@H](O[C@@H]3O[C@@H]5CO[C@@H](C)O[C@H]5[C@H](O)[C@H]3O)[C@H]3COC(=O)[C@H]23)OCO4)cc(OC)c1OP(=O)(O)O [etoposide-phosphate] (10 µM)	0.101	94.5% (inactive)
O[C@H]1[C@H](O)[C@@H](O)[C@H](O)[C@@H](O)[C@H]1O [inositol] (10 µM)	-0.166	95.5% (inactive)
CCCN(CCC)CCc1ccc(OC)c(OCCc2ccccc2)c1 (10 µM)	0.353	86.5% (inactive)
CCCCCCCCCCCCCCCCCCOP(=O)([O-])OC1CC[N+](C)(C)CC1 [perifosine] (10 µM)	0.116	104% (inactive)
O=C(O)c1cc(=O)c2ccccc2o1 [chromocarb] (10 µM)	-0.133	106% (inactive)
Cn1ncnc1[C@H]1c2n[nH]c(=O)c3cc(F)cc(c23)N[C@@H]1c1ccc(F)cc1 [talazoparib] (0.833333 µM)	-0.223	113% (inactive)
Cc1[nH]c(=O)c(C#N)cc1-c1ccncc1 [milrinone] (10 µM)	0.236	93.5% (inactive)
C[C@@H](CN1CCC(Cc2ccccc2)CC1)[C@@H](O)c1ccc(O)cc1 (10 µM)	0.157	98.5% (inactive)

— the supplement of paper PMC13380429
